In the library only some 1.3% were active in any assay of this set; here they are far more common.
Rv3671c inh: inhibits the M. tuberculosis serine protease Rv3671c | P9WHR9 | 320,000 compounds, 0.048% hits | inhibition, % at 5.96 µM; in the data active = inhibition above about 38%;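 note: extracellular domain of Rv3671c used as enzyme; 0% = enzyme with DMSO and 100% = no enzyme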
UGM FP inh: blocks M. tuberculosis UGM enzyme; purified UGM, fluorescence polarization probe displacement; inhibition, % at 10 µM; 320,000 compounds, 0.06% hits; AID 504406; in the data active = inhibition above about 10%, passing the limit was not always enough
PrP 5UTR inh: inhibition of PrP 5' UTR reporter expression. cell-based PrP 5' UTR mRNA reporter, plate reader. inhibition, % (test concentration not listed). 340,000 compounds, 0.35% hits. AID 488862; in the data active = inhibition above about 52%; note: 0 = median of the neutral control wells
BJeLR lethal: BJeLR cell viability loss; AID 1554; inhibition, % (test concentration not listed); BJeLR (HRASV12) viability, CellTiter-Glo ATP luminescence, 48 h; 300,000 compounds, 0.17% hits; in the data active = inhibition above about 50%
FadD28 binding: blocks FadD28 binding to the bisubstrate probe; fluorescence polarization; inhibition, % at 12.5 µM; 360,000 compounds, 0.22% hits; in the data active = inhibition above about 8.5%, passing the limit was not always enough
RecA intein inh: inhibitors of M. tuberculosis RecA intein splicing | P9WHJ3 | cell-free RecA intein splicing, fluorescence | inhibition, % (concentration not given with the values) | 290,000 compounds, 0.75% hits | AID 2221; in the data active = inhibition above about 30%;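 note: 0% = vehicle wells and 100% = reference inhibitor control wells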
Target sequence (P9WHJ3 whole entry, looked up): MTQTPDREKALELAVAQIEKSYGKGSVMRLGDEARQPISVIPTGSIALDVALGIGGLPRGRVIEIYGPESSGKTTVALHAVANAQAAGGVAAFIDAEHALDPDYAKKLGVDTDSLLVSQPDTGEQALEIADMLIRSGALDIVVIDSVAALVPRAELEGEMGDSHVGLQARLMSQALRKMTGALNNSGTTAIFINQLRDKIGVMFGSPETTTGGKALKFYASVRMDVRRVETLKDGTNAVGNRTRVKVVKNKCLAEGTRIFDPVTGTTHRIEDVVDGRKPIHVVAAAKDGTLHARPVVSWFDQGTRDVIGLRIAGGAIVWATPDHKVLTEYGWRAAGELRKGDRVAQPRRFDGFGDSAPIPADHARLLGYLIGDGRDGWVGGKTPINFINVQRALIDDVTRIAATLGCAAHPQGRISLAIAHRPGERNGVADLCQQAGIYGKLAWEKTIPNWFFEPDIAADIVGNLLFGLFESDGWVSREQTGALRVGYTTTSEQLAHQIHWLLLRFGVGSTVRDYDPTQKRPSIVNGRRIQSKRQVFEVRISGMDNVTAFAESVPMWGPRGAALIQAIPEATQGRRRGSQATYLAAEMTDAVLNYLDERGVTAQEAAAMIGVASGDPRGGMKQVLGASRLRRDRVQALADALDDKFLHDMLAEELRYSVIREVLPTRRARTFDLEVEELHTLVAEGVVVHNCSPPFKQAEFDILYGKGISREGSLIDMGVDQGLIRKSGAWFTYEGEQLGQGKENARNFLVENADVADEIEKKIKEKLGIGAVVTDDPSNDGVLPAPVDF
PrP 5UTR single: prion 5' UTR mRNA inhibition, cherry-pick retest. shares compounds with PrP 5UTR inh. inhibition, % at 2.5 µM. 1,100 compounds, 48% hits. cell-based prion protein 5' UTR reporter, plate reader. AID 504592; in the data active = inhibition above about 54%
Starred values were filed as active, the others as inactive; u = inconclusive; x = no result given.

SMILES	Rv3671c inh	UGM FP inh	PrP 5UTR inh	BJeLR lethal	FadD28 binding	RecA intein inh	PrP 5UTR single
COc1cc(-c2noc(C)c2/C=C/c2ccc(OC(C)=O)cc2)cc(OC)c1OC	-10	-1	64*	31	-2	-2	85*
CSC1SCC2C(=O)N(C)C(C(C)C)C(=O)OCC(NC(=O)c3cnc4ccccc4n3)C(=O)NC(C)C(=O)N(C)C1C(=O)N(C)C(C(C)C)C(=O)OCC(NC(=O)c1cnc3ccccc3n1)C(=O)NC(C)C(=O)N2C (configuration not stated)	x	x	92*	x	-2	x	93*
CC1(C(=O)Nc2cccc(NS(C)(=O)=O)c2)CCN1Cc1ccccc1OC(F)F (configuration not stated)	x	x	x	x	-5	x	x
O=C(CCS(=O)CCC(=O)NCc1ccccc1)NCc1ccccc1	-1	0	-18	12	-2	0	x
C=CCNC(=O)C1CCN(C(=O)c2ccc(-c3ccccc3)cc2)CC1	-3	4	60*	11	-4	x	u
CCOC(=O)c1ccc(NC(=S)NNC(=O)COC)cc1	7	-1	-15	1	0	-4	x
COc1ccc(NC(=O)CCCN2C(=O)/C(=C\c3ccco3)SC2=S)cc1	-8	-3	-10	-11	1	4	x
Cc1c(C(=O)OCCOC(C)C)[nH]c2c1C(=O)CC(c1ccco1)C2 (configuration not stated)	7	-1	66*	36	-1	0	90*
O=C(CC(Nc1ccc(Cl)cc1Cl)C(=O)O)c1ccccc1 (configuration not stated)	4	0	63*	-7	-2	-3	16
O=Cc1cn(Cc2cccc([N+](=O)[O-])c2)c2ccccc12	-7	-3	71*	-23	-2	-1	16
O=C(N/C(=C\c1ccc([N+](=O)[O-])cc1)C(=O)N1CCCCC1)c1ccccc1	2	5	-10	10	-1	2	x
CCCCCCCCC[n+]1cccc2c3ccccc3ccc21	-12	-2	1	10	-6	1	x
CN(C)C(=O)c1cc(C(=O)c2c(F)cccc2F)c[nH]1	-15	-1	68*	-3	x	-1	-14
Cc1cccc(N2CC(C(=O)Nc3nnc(SCC(=O)N4CCOCC4)s3)CC2=O)c1 (configuration not stated)	0	3	-21	-10	-4	-1	x
COc1ccc(S(=O)(=O)N2c3cc(Cl)ccc3Oc3nc4ccccc4nc32)cc1	-2	-3	71*	74*	-4	-3	88*
Cc1c(C(=O)OCc2ccccc2)[nH]c2c1C(=O)CC(c1ccco1)C2 (configuration not stated)	-10	-2	62*	25	0	3	87*
O=c1cc(-c2cccc(F)c2)[nH]c2ccccc12	-5	3	19	20	-1	1	x
O=[N+]([O-])c1c(NCCCO)cc(Sc2ccc(Cl)cc2)c2nonc12	-10	-2	-19	-3	-1	20	x
Nc1nc(SCc2ccc(Br)cc2)c2ncn(C3OC(CO)C(O)C3O)c2n1 (configuration not stated)	x	x	10	x	-7	x	x
COC(=O)c1ccc2c(c1)c(-c1ccccc1)c(-c1ccccc1)n2C	x	x	85*	x	-1	x	-27
CN(C)c1ccc(/C=C/c2ccc3ccccc3n2)cc1	-2	0	84*	71*	-6	0	u
O=C(Nc1nnc(-c2ccccc2)o1)NC1CCCCC1	-29	-1	78*	2	0	0	-23
Cc1ccc(S(=O)(=O)NC2CCSC2=O)cc1C (configuration not stated)	2	-1	75*	x	-2	x	-7
CC[C@@H]1C(c2ccccc2)=NN(c2ccccc2)[C@H]1C(=O)N1CCOC1=O	x	x	62*	x	-1	x	-36
C/C(=N\Nc1nc(N2CCCCC2)nc(N2CCOCC2)n1)c1ccccc1O	-3	-2	81*	3	1	1	11
SMILES	Rv3671c inh	UGM FP inh	PrP 5UTR inh	BJeLR lethal	FadD28 binding	RecA intein inh	PrP 5UTR single
CN(Cc1ccc(Cl)cc1)C(CCc1ccccc1)C(=O)NC1CCCCC1 (configuration not stated)	x	x	x	x	-3	x	x
CCOC(=O)C1C(OC(=O)c2ccccc2)CC2CCC1N2C (configuration not stated)	x	x	70*	x	2	x	1
CN(C)c1ccc(CCc2ccc(N)cc2)cc1	7	-3	57*	-6	0	3	53*
O=S(=O)(NCCc1ccccc1)c1ccc(F)cc1Br	x	x	53*	x	-2	x	-9
CCC(C(=O)NC(C)(C)C)N(Cc1ccc(OC)cc1)C(=O)c1snc(C(N)=O)c1N (configuration not stated)	x	x	x	x	-1	x	x
Cc1[nH]n(-c2ncc(-c3ccccc3)s2)c(=O)c1C(c1ccc(Br)cc1)C(C#N)C#N (configuration not stated)	9	1	-3	-2	u	7	x
Cc1csc(=O)n1CCC(=O)OCC(=O)NCc1ccccc1	x	x	x	x	-1	x	x
CCc1cccc2c(C(=O)CSc3nncn3-c3ccccc3OC)c[nH]c12	-1	-3	-5	3	-2	0	x
COc1ccc(NC(=O)Cc2ccccc2)cn1	2	1	-21	4	0	1	x
COc1ccc(C(=O)O/N=C(\N)c2ccccn2)cc1	-3	3	88*	-1	-1	0	94*
Cc1ccc(SCc2[nH]nc3c2C2(C(=O)Nc4ccc([N+](=O)[O-])cc42)C(C#N)=C(N)O3)cc1 (configuration not stated)	-3	0	-5	-5	-4	12	x
O=C1/C(=C/c2ccc(O)c([N+](=O)[O-])c2)SC(=S)N1Cc1ccccc1	-9	-1	-26	10	2	6	x
CC(=O)OC1C(=O)OCC23CCC4(C)OC4C2OC2CC(OC(=O)C=CC=CC(=O)OCCC1C)C3(C)C21CO1 (configuration not stated)	x	x	94*	x	0	x	95*
CCN1CCN(CCCNC(=O)c2ccc(/C=C3/Sc4ccccc4N(Cc4ccccc4F)C3=O)cc2)CC1	-40	-1	-37	12	-15	5	x
CCOc1ccc(NC(=O)Nc2cccc(C(=O)O)c2)cc1	3	0	88*	31	0	x	91*
COc1cccc(C(C)(O)c2nc(-c3cccc(C#N)c3)cs2)c1 (configuration not stated)	x	x	x	x	-2	x	x
O=c1[nH]c(=O)n(CCCc2ccccc2)cc1-c1ccccc1	x	x	63*	x	-3	x	-15
CCCCCC(=O)NC(=S)Nc1ccc(Br)cc1C	-2	3	57*	6	-1	-4	1
COc1ccc(NC(=O)N(C)C[C@@H]2OCc3cnnn3CCCC(=O)N([C@H](C)CO)C[C@@H]2C)cc1	x	x	x	x	0	x	x
Nc1nc(SCc2ccc(Cl)cc2Cl)c2ncn(C3OC(CO)C(O)C3O)c2n1 (configuration not stated)	x	x	-21	x	-9	x	x
CC(=O)CSc1ccc(-c2nc3cc(C)c(C)cc3[nH]2)cn1	0	0	82*	7	-8	-4	74*

Bioassay records: PubChem BioAssay, several laboratories
